Measured values taken from PubChem BioAssay (NCI).
This is part of a sample that, as a whole, favours compounds with a hit. Of some 83,000 tested, about 20% had one in any assay.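 Single-dose data. Exposure time 48 hours. Values below 10 considered active.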 Values without a mark were called inactive. Activity calls are given as the source filed them.

Legend:
Test in all cases: NCI-60 one-dose screen, 48 h (100 = growth as untreated, 0 = no growth, -100 = all killed)
Conditions in all cases: 10 µM unless noted
[1] = tested on: NCI-H23 lung
[2] = tested on: NCI-H226 lung
[3] = tested on: NCI-H322M lung
[4] = tested on: HOP-62 NSCLC
[5] = tested on: NCI-H460 lung
[6] = tested on: HOP-92 NSCLC
[7] = tested on: NCI-H522 lung
[8] = tested on: A549/ATCC NSCLC
[9] = tested on: 786-0 renal
[10] = tested on: COLO 205 colon
[11] = tested on: DU-145 prostate
[12] = tested on: K-562 leukemia
[13] = tested on: MALME-3M melanoma
[14] = tested on: MDA-MB-231 breast
[15] = tested on: RXF 393 renal
[16] = tested on: SF-268 CNS
[17] = tested on: SF-295 CNS
[18] = tested on: SF-539 CNS
[19] = tested on: UACC-257 melanoma
[20] = tested on: M14 melanoma

SMILES	growth [1]	growth [2]	growth [3]	growth [4]	growth [5]	growth [6]	growth [7]	growth [8]	growth [9]	growth [10]	growth [11]	growth [12]	growth [13]	growth [14]	growth [15]	growth [16]	growth [17]	growth [18]	growth [19]	growth [20]
CC(=O)O[C@H]1CC[C@@]2(C)C(=CC[C@H]3[C@@H]4C[C@@H](N5CC5)[C@H](C(C)=O)[C@@]4(C)CC[C@@H]32)C1	98.5%	92.2%	110%	83.4%	93.2%	80.7%	88.7%	100%	101%	99.2%	105%	72.4%	98.1%	91.4%	103%	93.2%	97.5%	88.8%	112%	95.6%
C[C@@H]1C[C@@]2(C)[C@@H](CC[C@@H]3[C@@H]2CC[C@]2(C)C(=O)CC[C@@H]32)CC1=O	104%	102%	96.1%	78.9%	108%	71.7%	91.9%	82.7%	93.2%	99.5%	108%	93.1%	118%	103%	49.7%	102%	90.7%	95%	113%	96.9%
COC(=O)[C@@H](C)C[C@H](Cc1ccccc1)NC(=O)c1csc([C@@H](C[C@H](C(C)C)N(C)C(=O)[C@@H](NC(=O)[C@H]2CCCCN2C)C2CC2)OC(C)=O)n1	22%	20.5%	52.2%	15.7%	14.1%	31.3%	-45.5% (active)	13%	21.8%	-69.9% (active)	2.33% (active)	9.03% (active)	63.6%	23%	46.9%	32.8%	9.01% (active)	-0.629% (active)	58.3%	10.8%
CC[C@H](C)[C@H](NC(=O)C12C3C4C1C1C2C3C41NC(C)=O)C(=O)N(C)[C@H](C[C@@H](OC(C)=O)c1nc(C(=O)N[C@@H](Cc2ccccc2)C[C@H](C)C(=O)OC)cs1)C(C)C (stereo not given in full)	25.1%	31.7%	51.5%	22.4%	3.63% (active)	30.2%	6.65% (active)	27.7%	12%	-26.1% (active)	1.99% (active)	8.82% (active)	58.6%	22.1%	41.9%	27.5%	13%	5.34% (active)	44.2%	1.02% (active)
CC(C)(C)C(=O)OCOP(=O)(NCc1ccccc1)C1CCCN(O)C1=O (stereo not given)	49.1%	32.4%	27.8%	23.4%	7.07% (active)	34%	8.18% (active)	29.9%	23.9%	45.7%	55%	32.3%	19.9%	22.6%	8.85% (active)	10.5%	60.3%	45.2%	57.3%	38.4%
COc1ccc(NC([Se])=NC23CC4CC(CC(C4)C2)C3)cc1	-23% (active)	-32.7% (active)	3.73% (active)	-0.819% (active)	-8.63% (active)	-6.73% (active)	-32.6% (active)	-0.959% (active)	-42.1% (active)	-32.1% (active)	2.16% (active)	12.3%	-18.5% (active)	-44.4% (active)	-41% (active)	38.5%	-23.6% (active)	-6.89% (active)	-45.5% (active)	-6.57% (active)
COC(=O)[C@@H](C)C[C@H](Cc1ccccc1)NC(=O)c1csc([C@@H](C[C@H](C(C)C)N(C)C(=O)[C@H](C)NC(=O)[C@H]2CCCCN2C)OC(C)=O)n1	46%	61%	40.6%	32.6%	12%	40.4%	8.96% (active)	46.6%	35%	-16.2% (active)	4.34% (active)	10% (active)	44.2%	19.5%	8.78% (active)	46.9%	17%	-2.07% (active)	45.8%	5.98% (active)
